From the supplement of paper PMC11006884
About 6,500 targets were measured; listed, in parts, are those with a hit and a random draw of the rest. About 2% of all pairs of compound and target were hits. Values without a mark were called inactive.

Each target was assayed with COC(=O)C#Cc1ccccc1 [methyl 3-phenylpropiolate] (assay: log2 ratio of iodoacetamide-alkyne labeling of the cysteine site, DMSO over compound (competition); higher = stronger covalent engagement of the cysteine by the compound, active = 1 or more). Conditions: 500 µM; treatment time 1 h; system: HEK293T cell lysate.
Summary of the method: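 Electrophile (500 µM) or vehicle was added to HEK293T lysate (2 mg/mL) for 1 h at ambient temperature before iodoacetamide alkyne labelling (1 h) and click coupling to sCIP-TMT reagents. After pooling, overnight trypsin digestion at 37 °C, streptavidin enrichment and acid elution, peptides were measured by Orbitrap Eclipse LC-MS/MS with FAIMS and quantified in FragPipe. Each cysteine's log2 competition ratio compares mean control-channel with mean compound-channel reporter intensity, control over compound. Data came from duplicate channels across three replicates, excluding cysteines quantified in only one replicate.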

UniProt Q53H80, sequence (Q53H80 whole entry): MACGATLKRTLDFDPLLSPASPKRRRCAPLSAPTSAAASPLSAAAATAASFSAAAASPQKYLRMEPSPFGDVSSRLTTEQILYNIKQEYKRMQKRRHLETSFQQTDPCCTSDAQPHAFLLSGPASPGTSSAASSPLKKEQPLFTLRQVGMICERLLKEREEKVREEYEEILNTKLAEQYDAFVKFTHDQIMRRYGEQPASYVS
UniProt Q06265, sequence (Q06265 whole entry): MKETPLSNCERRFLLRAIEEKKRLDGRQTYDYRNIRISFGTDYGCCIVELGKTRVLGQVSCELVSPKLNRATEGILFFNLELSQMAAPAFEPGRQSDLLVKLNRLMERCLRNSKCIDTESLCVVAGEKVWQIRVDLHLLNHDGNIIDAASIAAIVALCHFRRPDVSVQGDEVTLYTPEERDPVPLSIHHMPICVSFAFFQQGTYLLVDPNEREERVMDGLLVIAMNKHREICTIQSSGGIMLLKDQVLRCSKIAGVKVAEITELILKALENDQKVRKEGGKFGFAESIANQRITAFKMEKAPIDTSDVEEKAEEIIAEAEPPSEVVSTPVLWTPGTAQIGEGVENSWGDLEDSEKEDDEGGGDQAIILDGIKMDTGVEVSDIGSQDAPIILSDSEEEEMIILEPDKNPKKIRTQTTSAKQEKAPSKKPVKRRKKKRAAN
UniProt Q13144, sequence (Q13144 whole entry, looked up): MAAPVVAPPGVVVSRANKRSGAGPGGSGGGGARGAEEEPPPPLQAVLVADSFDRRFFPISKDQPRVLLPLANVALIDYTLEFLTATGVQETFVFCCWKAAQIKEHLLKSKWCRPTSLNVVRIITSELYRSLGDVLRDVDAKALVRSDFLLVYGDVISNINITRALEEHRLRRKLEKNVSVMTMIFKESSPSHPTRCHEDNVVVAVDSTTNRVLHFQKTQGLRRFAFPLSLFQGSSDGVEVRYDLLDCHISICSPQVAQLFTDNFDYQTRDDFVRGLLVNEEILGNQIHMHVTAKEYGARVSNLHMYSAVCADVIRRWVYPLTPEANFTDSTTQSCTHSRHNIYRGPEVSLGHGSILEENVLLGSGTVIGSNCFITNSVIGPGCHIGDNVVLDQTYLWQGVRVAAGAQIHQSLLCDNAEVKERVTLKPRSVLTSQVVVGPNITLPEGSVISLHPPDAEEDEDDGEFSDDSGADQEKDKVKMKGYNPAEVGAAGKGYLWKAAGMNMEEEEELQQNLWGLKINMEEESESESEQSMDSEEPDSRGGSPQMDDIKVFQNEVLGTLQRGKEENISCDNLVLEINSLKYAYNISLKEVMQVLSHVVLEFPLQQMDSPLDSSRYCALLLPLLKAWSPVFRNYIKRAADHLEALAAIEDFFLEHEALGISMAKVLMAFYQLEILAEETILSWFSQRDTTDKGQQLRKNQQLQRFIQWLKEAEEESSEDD
UniProt Q14676, sequence (Q14676 whole entry, looked up): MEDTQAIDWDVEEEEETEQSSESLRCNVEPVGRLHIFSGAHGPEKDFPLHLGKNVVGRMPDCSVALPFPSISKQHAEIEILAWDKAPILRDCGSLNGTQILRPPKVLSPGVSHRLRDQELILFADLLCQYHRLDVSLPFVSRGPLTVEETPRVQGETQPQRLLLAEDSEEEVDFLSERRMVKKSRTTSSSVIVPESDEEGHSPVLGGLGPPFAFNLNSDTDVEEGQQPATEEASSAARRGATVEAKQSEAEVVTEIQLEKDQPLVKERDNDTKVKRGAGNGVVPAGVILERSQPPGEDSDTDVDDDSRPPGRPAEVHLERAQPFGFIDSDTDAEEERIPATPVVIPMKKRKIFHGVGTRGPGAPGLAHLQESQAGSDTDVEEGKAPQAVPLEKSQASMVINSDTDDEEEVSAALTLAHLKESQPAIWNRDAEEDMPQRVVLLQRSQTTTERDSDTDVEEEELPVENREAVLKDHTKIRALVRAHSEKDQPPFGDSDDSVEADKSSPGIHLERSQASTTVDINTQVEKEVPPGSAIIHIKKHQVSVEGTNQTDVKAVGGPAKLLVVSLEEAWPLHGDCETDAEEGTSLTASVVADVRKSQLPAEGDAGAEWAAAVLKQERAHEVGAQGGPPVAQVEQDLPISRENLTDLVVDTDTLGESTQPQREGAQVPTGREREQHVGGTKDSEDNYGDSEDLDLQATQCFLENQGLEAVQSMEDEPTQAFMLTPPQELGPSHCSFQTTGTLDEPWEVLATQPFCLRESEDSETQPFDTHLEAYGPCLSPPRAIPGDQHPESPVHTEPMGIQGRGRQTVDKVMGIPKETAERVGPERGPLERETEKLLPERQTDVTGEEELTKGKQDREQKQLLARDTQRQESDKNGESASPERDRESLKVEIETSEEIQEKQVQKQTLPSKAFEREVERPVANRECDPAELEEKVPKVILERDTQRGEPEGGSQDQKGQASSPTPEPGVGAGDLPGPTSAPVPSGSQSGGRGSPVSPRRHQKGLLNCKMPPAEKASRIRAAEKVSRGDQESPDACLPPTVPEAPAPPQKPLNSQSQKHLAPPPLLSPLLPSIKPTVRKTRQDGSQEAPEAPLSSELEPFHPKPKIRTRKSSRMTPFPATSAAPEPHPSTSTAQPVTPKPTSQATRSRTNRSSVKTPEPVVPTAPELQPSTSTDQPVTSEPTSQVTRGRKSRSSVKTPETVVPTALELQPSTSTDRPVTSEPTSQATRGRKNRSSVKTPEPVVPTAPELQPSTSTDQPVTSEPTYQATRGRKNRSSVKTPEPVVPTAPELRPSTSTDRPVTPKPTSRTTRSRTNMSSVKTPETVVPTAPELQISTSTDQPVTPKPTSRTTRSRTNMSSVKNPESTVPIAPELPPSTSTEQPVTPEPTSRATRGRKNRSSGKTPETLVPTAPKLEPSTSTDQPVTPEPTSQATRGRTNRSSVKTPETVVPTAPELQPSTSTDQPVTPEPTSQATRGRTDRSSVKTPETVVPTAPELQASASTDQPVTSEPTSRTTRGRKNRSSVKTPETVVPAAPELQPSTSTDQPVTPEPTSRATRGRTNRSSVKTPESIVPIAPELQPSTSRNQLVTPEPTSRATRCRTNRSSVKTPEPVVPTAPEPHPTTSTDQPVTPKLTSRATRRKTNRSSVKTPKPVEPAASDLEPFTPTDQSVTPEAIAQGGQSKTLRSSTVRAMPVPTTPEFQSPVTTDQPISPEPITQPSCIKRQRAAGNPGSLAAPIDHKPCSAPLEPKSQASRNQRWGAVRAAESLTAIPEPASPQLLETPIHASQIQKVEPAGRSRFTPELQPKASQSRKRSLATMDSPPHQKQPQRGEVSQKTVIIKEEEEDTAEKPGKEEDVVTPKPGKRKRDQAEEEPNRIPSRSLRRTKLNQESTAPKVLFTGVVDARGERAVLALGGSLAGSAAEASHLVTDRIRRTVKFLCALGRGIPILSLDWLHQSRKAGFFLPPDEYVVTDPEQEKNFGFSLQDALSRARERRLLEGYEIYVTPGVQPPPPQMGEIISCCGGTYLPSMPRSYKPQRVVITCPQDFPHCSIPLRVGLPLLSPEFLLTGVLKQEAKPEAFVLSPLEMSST
UniProt P55265, sequence (P55265 whole entry, looked up): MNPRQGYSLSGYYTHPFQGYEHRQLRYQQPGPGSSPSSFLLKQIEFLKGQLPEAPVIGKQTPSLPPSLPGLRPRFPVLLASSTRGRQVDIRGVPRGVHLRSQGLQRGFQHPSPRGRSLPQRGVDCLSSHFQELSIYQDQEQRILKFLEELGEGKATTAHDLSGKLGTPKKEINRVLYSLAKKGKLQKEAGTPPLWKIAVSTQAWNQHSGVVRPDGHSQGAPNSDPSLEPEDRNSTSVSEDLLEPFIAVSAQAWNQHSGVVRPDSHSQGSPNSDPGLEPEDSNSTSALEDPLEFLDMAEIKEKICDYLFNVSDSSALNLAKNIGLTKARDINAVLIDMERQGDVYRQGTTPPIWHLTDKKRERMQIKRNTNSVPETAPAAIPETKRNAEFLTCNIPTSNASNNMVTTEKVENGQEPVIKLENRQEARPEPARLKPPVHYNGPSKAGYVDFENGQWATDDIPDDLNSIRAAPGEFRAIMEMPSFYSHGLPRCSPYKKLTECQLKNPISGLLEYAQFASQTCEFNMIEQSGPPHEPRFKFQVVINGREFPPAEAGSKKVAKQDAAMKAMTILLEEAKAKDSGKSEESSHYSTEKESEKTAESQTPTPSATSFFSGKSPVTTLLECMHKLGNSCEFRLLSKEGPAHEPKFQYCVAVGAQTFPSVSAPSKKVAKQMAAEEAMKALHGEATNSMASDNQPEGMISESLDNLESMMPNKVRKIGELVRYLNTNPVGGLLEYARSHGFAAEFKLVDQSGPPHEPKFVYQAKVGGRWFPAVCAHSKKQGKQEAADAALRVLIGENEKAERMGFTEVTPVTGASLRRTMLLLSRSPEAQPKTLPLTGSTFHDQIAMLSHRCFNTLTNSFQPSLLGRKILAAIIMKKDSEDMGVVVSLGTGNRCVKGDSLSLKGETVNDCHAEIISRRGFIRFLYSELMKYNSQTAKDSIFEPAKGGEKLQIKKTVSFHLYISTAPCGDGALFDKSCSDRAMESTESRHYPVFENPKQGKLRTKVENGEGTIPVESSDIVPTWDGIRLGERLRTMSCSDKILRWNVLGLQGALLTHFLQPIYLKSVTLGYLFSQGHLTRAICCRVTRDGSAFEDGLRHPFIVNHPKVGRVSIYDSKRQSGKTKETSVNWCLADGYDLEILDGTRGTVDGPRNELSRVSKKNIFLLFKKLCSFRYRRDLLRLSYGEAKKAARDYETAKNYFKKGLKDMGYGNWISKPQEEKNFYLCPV
UniProt Q00535, sequence (Q00535 whole entry, looked up): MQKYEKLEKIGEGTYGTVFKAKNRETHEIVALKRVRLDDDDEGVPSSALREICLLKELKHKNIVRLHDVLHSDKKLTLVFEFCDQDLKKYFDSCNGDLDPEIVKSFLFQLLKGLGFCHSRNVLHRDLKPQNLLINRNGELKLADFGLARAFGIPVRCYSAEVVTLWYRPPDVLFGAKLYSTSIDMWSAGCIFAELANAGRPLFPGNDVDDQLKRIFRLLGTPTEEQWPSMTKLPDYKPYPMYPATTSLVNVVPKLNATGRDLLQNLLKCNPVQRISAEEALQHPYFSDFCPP

Point of comparison: EXOSC9 C9 (UniProt Q06265), “log2 ratio of iodoacetamide-alkyne labeling” value (shortened to “log2 ratio”) 0.307. Against it:
- PITRM1 C313 (UniProt Q5JRX3) — within 0.2 log units, 0.195
- DYNC1H1 C4216 (UniProt Q14204) — within 0.2 log units, 0.162
- USP14 C415 (UniProt P54578) — lower, -0.369
- LRRFIP1 C14 (UniProt Q32MZ4) — lower, 0.0967
- BPTF C1357 (UniProt Q12830) — higher, 0.53
- AKAP13 C683 (UniProt Q12802) — within 0.2 log units, 0.255
- ADAR C649 (UniProt P55265) — within 0.2 log units, 0.375
- C5orf22 C195 (UniProt Q49AR2) — within 0.2 log units, 0.458
- MTA1 C512 (UniProt Q13330) — within 0.2 log units, 0.481
- DYNC1H1 C1977 (UniProt Q14204) — within 0.2 log units, 0.124
- PITRM1 C780 (UniProt Q5JRX3) — within 0.2 log units, 0.31
- MDC1 C128 (UniProt Q14676) — within 0.2 log units, 0.14
- GFPT1 C55 (UniProt Q06210) — within 0.2 log units, 0.387
- P86790_C358 (UniProt P86791+P86790) — within 0.2 log units, 0.213
- FOXK1 C439 (UniProt P85037) — higher, 0.622
- SPTBN1 C112 (UniProt Q01082) — higher, 0.622
- CLTC C870 (UniProt Q00610) — higher, 0.621
- RPS27A C144 (UniProt P62979) — lower, -0.175
- EIF2B5 C335 (UniProt Q13144) — within 0.2 log units, 0.267
- MTA1 C229 (UniProt Q13330) — within 0.2 log units, 0.124
- UniProt P61163_C34 — within 0.2 log units, 0.205
- UniProt Q12905_C37 — lower, 0.0335
- RPS27A C149 (UniProt P62979) — within 0.2 log units, 0.251
- PPA1 C274 (UniProt Q15181) — within 0.2 log units, 0.425
- CDK5 C157 (UniProt Q00535) — within 0.2 log units, 0.141
- UniProt P62241_C71 — within 0.2 log units, 0.335
- PPA1 C270 (UniProt Q15181) — within 0.2 log units, 0.153
- ACOX1 C199 (UniProt Q15067) — lower, 0.0457

UniProt Q5H9L4_C158 was tested, and the “log2 ratio” value was 1.09 (active).
With MAP7D1 C361 (UniProt Q3KQU3) the “log2 ratio” value was 1.65 (active).
UniProt Q02930_C80 was tested, and the “log2 ratio” value was 1.09 (active).
With UniProt Q15365_C194 the “log2 ratio” value was 1.08 (active).
In the case of AKIRIN2 C3 (UniProt Q53H80), the “log2 ratio” value is reported as 1.11 (active).
In the case of SEC24C C433 (UniProt P53992), the “log2 ratio” value is reported as 1.1 (active).
